Bioassay records as filed in PubChem BioAssay.
Shiga inhibitor: A qHTS for Small Molecule Inhibitors of Shiga Toxin; Vero cells, Shiga toxin protein synthesis inhibition reporter; inhibition, % at 38.7 µM; 290,000 compounds, 9.2% hits; in the data active means inhibition mostly above about 28%, no sharp cut-off; inactive means mostly below about 43%; further: 0% is about no effect
CHX counter: Cycloheximide Counterscreen for Small Molecule Inhibitors of Shiga Toxin; cell reporter, cycloheximide protein synthesis inhibition counterscreen; max response, %; 300,000 compounds, 12% hits; in the data active means max response mostly above about 13%, no sharp cut-off; inactive means mostly below about 14%; further: read at 38.3 µM for the half of the compounds with a filed dose; 0% is about no effect
Pf growth 48h: Primary qHTS for delayed death inhibitors of the malarial parasite plastid, 48 hour incubation | P. falciparum luciferase growth in erythrocytes, 48 h | Potency, µM (highest dose often 28.7 µM), without a hit: at the top dose activity change, negative = inhibition, actives largely listed as inhibitors | 310,000 compounds, 5.9% hits | AID 504832, 2011; further: potency means the concentration at half of the fitted maximal effect; on the % scale 0 is the no-effect control and ±100 the full control effect
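A one-generation exposure of luciferase-tagged malaria parasites in RPMI 1640/Albumax erythrocyte culture, 37 C and 5% CO2. Inhibition is inferred from decreased luminescence after adding detection reagent.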
HCMV antiviral: qHTS Assay for inhibitors of the human cytomegalovirus (HCMV). HFF cells, HCMV-luciferase reporter, 72 h; stronger effect = lower value. 410,000 compounds, 4.5% hits. AID 1259415, 2018. activity change, negative = inhibition, % at 57.5 µM; in the data active means activity change below about -60%; inconclusive means no clear call, values can overlap the other calls; inactive means above about -39%; further: on the % scale 0 is the no-effect control and ±100 the full control effect
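After 16 h attachment at 37C, HFF cells received test compound and HCMV-luciferase (1 PFU/cell); reporter luminescence read 72 h later, data normalized against buffer-only and known inhibitor Salinomycin.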
HCV inh: qHTS Assay for Inhibitors of Hepatitis C Virus (HCV); Potency, µM (top dose mostly 41.8 µM), for inactives: at the top dose activity change, negative = inhibition, actives largely listed as inhibitors; Huh7.5.1 HCVcc-Cre infection, luciferase reporter, 44 h; 340,000 compounds, 3.4% hits; AID 651820, 2012; further: potency means the concentration at half of the fitted maximal effect; on the % scale 0 is the no-effect control and ±100 the full control effect
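After 44 h co-culture of compound, cells and HCVcc-Cre (~0.5 moi), substrate is added for 15 min at room temperature and luciferase measured over 15 sec. Cells were seeded at 1,000/well and pre-cultured 4 h.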
Pf growth 96h: Primary qHTS for delayed death inhibitors of the malarial parasite plastid, 96 hour incubation; P. falciparum luciferase reporter growth, 96 h; AID 504834, 2011; 320,000 compounds, 6.9% hits; Potency, µM (highest dose often 28.7 µM), without a hit: at the top dose activity change, negative = inhibition, most hits filed as inhibitors; further: potency means the concentration at half of the fitted maximal effect; on the % scale 0 is the no-effect control and ±100 the full control effect
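Parasite growth measured via integrated firefly luciferase reporter in P. falciparum. Infected erythrocytes at 2% hematocrit, 0.05% parasitemia final were treated 96 hours at 37 C under 5% CO2, and luminescence was read.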
* marks the source's active call; other numbers are inactive results; ? = inconclusive; nt = no result given. Shown are actives, neighbours in structure and some others; about 21% of the full set was active somewhere. Unless noted, the call rests on the fitted dose curve; in most records, active means well fitted inhibition curve with a large enough effect; inconclusive means small, poorly fitted or top-dose-only effect, or another doubt; inactive means no such curve, though single readings can be large or run the other way.

SMILES	Shiga inhibitor	CHX counter	Pf growth 48h	HCMV antiviral	HCV inh	Pf growth 96h
COc1cccc(-c2cc(NC=O)c3ncc(-c4cccc(C(=O)NCCN(C)C)c4)n3c2)c1	nt	nt	nt	-32.7	nt	nt
COC(=O)[C@]1(C#N)[C@H](Cc2ccccc2)C(=O)N(Cc2ccc(Cl)cc2)[C@@H]1c1ccc(OC)cc1	nt	nt	nt	-9.7	nt	nt
CC(=O)c1sc(NC(=O)c2cccnc2Cl)nc1C	-4.2	13.0	35.2%	36.4	0.8%	109.5%
Cc1cc(N2CCOCC2)ccc1/C=C1\SC(=O)N(C(C)C)C1=O	73.7	38.9*	111.4%	24.1	-29.2%	203.2%
CCCS(=O)(=O)c1ccc(COC(=O)Cc2ccc([N+](=O)[O-])cc2)cc1	nt	2.2	-28.2%	0.4	-5.8%	2.94µM*
O=C(NCCc1ccccc1)c1ccc2nc(N3CCCCC3)sc2c1	nt	nt	nt	57.5	nt	nt
COc1ccc(NC(=O)c2cccc(OS(=O)(=O)N(C)C)c2)cc1	105.2*	44.0*	71.6%	23.9	?	8.8%
CCn1c2ccccc2c2cc(NC(=O)CNCc3ccccc3OC)ccc21	-8.4	-3.9	-27.7%	0.1	?	-17.7%
Cc1nnc(N2C(=O)C(=O)/C(=C(\O)c3ccc4c(c3)CC(C)O4)C2c2ccccc2)s1 (stereo not drawn)	49.7*	24.7*	32.9%	-1.3	17.9%	?
CCOC(=O)c1sc(N2C(=O)c3oc4cc(C)c(C)cc4c(=O)c3C2c2ccc(C)cc2)nc1C (stereo not drawn)	nt	nt	nt	-111.2*	nt	nt
CCOC(=O)c1cc2sccc2n1CC(=O)Nc1ccc2c(c1)OCCO2	44.9	17.8*	-19.2%	14.0	-9.5%	39.8%
CN(C)c1ccc(C(CNC(=O)COc2ccc(Cl)cc2)N2CCCC2)cc1 (stereo not drawn)	2.7	-0.9	-17.6%	?	8.9%	6.57µM*
C[C@@H]1CN([C@H](C)CO)C(=O)c2c(c3ccccc3n2C)-c2ccccc2CO[C@H]1CN(C)Cc1ccc(C(F)(F)F)cc1	nt	nt	nt	-106.5*	nt	nt
OCCNc1nc(Nc2ccccc2)nc(Nc2ccccc2)n1	-15.0	-1.5	-4.5%	-21.7	?	25.6%
Cc1cc(OCc2cc(C(=O)N3CCN(CC4CC4)CC3)no2)cc(C)c1Cl	25.1	14.3	-22.5%	0.8	-2.3%	?
O=C(COc1ccc(Br)cc1)N1CCOCC1	21.7	17.8	22.9%	-24.9	7.4%	?
Cc1cccc(Nc2nc(N)c([N+](=O)[O-])c(N3CC(C)OC(C)C3)n2)c1 (stereo not drawn)	-1.8	-4.9	?	10.2	10µM*	?
N=c1c(S(=O)(=O)c2ccc(F)cc2)cc2c(=O)n3ccccc3nc2n1CC1CCCO1 (stereo not drawn)	-7.4	-3.2	-15.2%	-28.6	?	?
Cc1ccc2nc(-c3ccccc3)c(-c3ccccc3)nc2c1	8.8	10.7	-8.4%	1.7	?	31.8%
N#CCSc1nnc(C2CCCCC2)n1Cc1ccccc1	-3.9	-1.7	-15.1%	5.5	3.2%	3.29µM*
CC(C)(C)OC(=O)[C@H](Cc1ccccc1)NC(=O)c1nc[nH]c1C(=O)NCC(=O)OCc1ccccc1	7.6	-2.1	77.2%	-60.8*	4.7%	114.5%
CCOC(=O)c1c(C)oc2c1c(CN1CCN(C(=O)OCC)CC1)c(O)c1ccccc12	104.0*	70.7*	115.1%	133.6	?	-30.8%
CCN(CC)S(=O)(=O)c1cc(-c2nnc(-c3ccc(Br)cc3)o2)ccc1Cl	18.8	-3.3	-1.6%	?	-12.6%	3.29µM*
